From PubChem BioAssay (EPA / NIEHS)
Calls of active or inactive are those of the source. The calls were made as follows: active = hit-call score of the fitted dose curve at least 0.9, where 1 is the maximum; inactive = score below 0.9.

Assay: CCTE_Shafer_MEA_acute_spike_number: CCTE's Neural Acute Assay for Total Number of Spikes, Shafer Lab (AID 2284008);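 as to AC50: curve fitted for decrease in spike count so AC50 reflects inhibitors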
Procedure, shortened: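 Cortical neurons from rat, matured to DIV 13 or 15 on microelectrode arrays, are recorded at 37 C before and during 40-min exposure to 0.03-40 uM compound. Wells need >/= 10 active electrodes.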

Structure (SMILES) | outcome | AC50
CCCCC=O | inactive | –
CC(=O)Nc1ccc(O)cc1 | inactive | –
CCC(C)c1ccccc1O (centres undefined) | – | 2.06 µM (active)
OCC(CO)(CBr)CBr | inactive | –
CCCCCCCCCCCC | inactive | –
CN(C)CCOC(c1ccccc1)c1ccccc1 | – | 4.98 µM (active)
O=C1NS(=O)(=O)c2ccccc21 | – | 0.00978 µM (active)
N=C(N)c1ccc(OCCCCCOc2ccc(C(=N)N)cc2)cc1 | inactive | –
Oc1c(Cl)cc(Cl)cc1Sc1cc(Cl)cc(Cl)c1O | inactive | –
CCCCc1oc2ccccc2c1C(=O)c1cc(I)c(OCCN(CC)CC)c(I)c1 | – | 8.91 µM (active)
O=C(CCCN1CCC(O)(c2ccc(Cl)cc2)CC1)c1ccc(F)cc1 | – | 1.7 µM (active)
Oc1ccc(Cc2ccccc2O)cc1 | – | 0.00292 µM (active)

Assay: CCTE_Shafer_MEA_acute_firing_rate_mean: CCTE's Neural Acute Assay for Mean Firing Rate, Shafer Lab (AID 2284009);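 also: analyzed for loss of signal so actives lower firing rate relative to DMSO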
Procedure, shortened: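 Rat primary cortical neurons on 48-well MEA plates, dosed at 0.03-40 uM on DIV 13 or 15; 40 min spontaneous activity recorded at 37 C before and after compound. Spike rate per electrode averaged per well, expressed as percent change from baseline.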

Structure (SMILES) | outcome | AC50
CCCCC=O | inactive | –
CC(=O)Nc1ccc(O)cc1 | inactive | –
CCC(C)c1ccccc1O (centres undefined) | – | 2.06 µM (active)
OCC(CO)(CBr)CBr | inactive | –
CCCCCCCCCCCC | inactive | –
CN(C)CCOC(c1ccccc1)c1ccccc1 | – | 4.98 µM (active)
O=C1NS(=O)(=O)c2ccccc21 | – | 0.00978 µM (active)
N=C(N)c1ccc(OCCCCCOc2ccc(C(=N)N)cc2)cc1 | inactive | –
Oc1c(Cl)cc(Cl)cc1Sc1cc(Cl)cc(Cl)c1O | inactive | –
CCCCc1oc2ccccc2c1C(=O)c1cc(I)c(OCCN(CC)CC)c(I)c1 | – | 8.87 µM (active)
O=C(CCCN1CCC(O)(c2ccc(Cl)cc2)CC1)c1ccc(F)cc1 | – | 1.78 µM (active)
Oc1ccc(Cc2ccccc2O)cc1 | – | 0.000868 µM (active)
